According to PubChem BioAssay (EPA / NIEHS):
Calls of active or inactive are those of the source. Rule for the calls: active = hit-call score of the fitted dose curve at least 0.9, where 1 is the maximum; inactive = score below 0.9.

Read-out: Protein phosphatase 2A (PPP2R4), PTPA (gene 5524)
Assay: LTEA_HepaRG_PPP2R4: Life Technologies and Expression Analysis (LTEA) Assay for Protein phosphatase 2A (PPP2R4) using HepaRG (AID 2283522)
Conditions: mRNA level, 48 h; actives raise or lower the signal
Description: LTEA_HepaRG is a cell based, multiplexed-readout assay that uses HepaRG, a human liver cell line, with measurements taken at 48 hours after chemical dosing on a 96-well plate.LTEA_HepaRG_PPP2R4 is one of 102 assay component(s) measured in the LTEA HepaRG cell culture assay. It is a marker of Cell proliferation, survival, death.Data from the assay component LTEA_HepaRG_PPP2R4 was analyzed into 1 endpoint. This assay endpoint, LTEA_HepaRG_PPP2R4, was analyzed with bidirectional fitting relative to DMSO as the negative control and baseline of activity. Using a type of inducible reporter, measures of mRNA induction for gain or loss-of-signal activity can be used to understand regulation of transcription factor activity. To generalize the intended target to other relatable targets, this assay endpoint is annotated to the phosphatase intended target family, where the subfamily is serine/threonine phosphatase.
A total of 1060 chemcials from the ToxCast library were tested in eight-point concentration-response experiments. Cell culture and cytotoxicity assays were conducted at Thermo Fisher Scientific's Custom Services facility (Madison, WI). A single lot of human HepaRG cells (Thermo Fisher Scientific, Frederick, MD) was used for the cell culture experiments. 96-well format collagen type I coated plates of human HepaRG cells were prepared using established methods. Briefly, cryopreserved HepaRG cells were thawed, plated at a density of approximately 100,000 cells/well in HepaRG Thaw, Plate, and General Purpose media (HPRG770, Thermo Fisher Scientific), and incubated for 48 hours. 0.5% DMSO was selected as vehicle control to balance the requisite need of DMSO in HepaRG cultures to maintain differentiation (for example, baseline metabolism, proportions of hepatocytes vs. cholangiocytes), while enabling further hepatic receptor pathway activation (for example, PXR and CAR) in response to chemical exposure. 48 hours after plating, the culture medium was replaced with HepaRG Serum-Free Incudtion Media. Cells were exposed to each test chemical in duplicate and maintained in CO2 incubators for another 48 hours. Chemical plates were thawed to room temperature and 200x concentrations of treatment groups were prepared. 8-point conentration-reponse curves were made with the highest exposure at 100 uM, followed by half-log dilutions, all in 0.5% DMSO. Each test plate contained variouse controls, induction positive controls (1mM phenobarbital), cytotoxicity positive controls ([…] aflatoxin B1), vehicle controls (0.5% DMSO), and total lysis controls (0.5% DMSO). Cell morphology images were taken using an Essen IncuCyte FLR automated microscope, with six 96-well plates imaged in about 24 minutes. Images were captured and exported and JPEG files. Spent culture media was transfered to black-well plates for the LDH assay, and remaining media was sorted at -80 C for later use. Cells were treated with RLT buffer and frozen until shipped for gene expression analysis. Total RNA was isolated from the cell suspension in 75 uL of Buffer RLT (Qiagen, Germantown, MD 20874) by Quintiles/Expression Analysis (Durham, NC) using a custom isolation procedure. Total RNA from each plate well was transferred to a preamplification plate. Fluidigm's 96.96 Dynamic ArrayTM (Fluidigm, Amsterdam, the Netherlands) technology was used for gene expression analyses by quantitative reverse transcription polymerase chain reaction (qRT-PCR, performed by Quintiles/Expression Analysis, Durham, NC)89. Standard TaqManTM Assays (Applied Biosystems/ThermoFisher Scientific, Foster City, CA) were used to assess the expression of 93 genes selected based on their selectivity and sensitivity to important hepatic receptors known to be modulated by environmental chemicals; importance in human hepatocyte functionality; and hepatotoxicity. […]

Compound | outcome | AC50
CCN(CC)CCOc1ccc(C(=C(Cl)c2ccccc2)c2ccccc2)cc1 | inactive | 
COc1ccc(OC(F)(F)F)cc1CN[C@H]1CCCN[C@H]1c1ccccc1 |  | 90 µM (active)
Cc1cc(Cc2ccc(N)c(C)c2)ccc1N | inactive | 
NC(=Nc1ccccc1)Nc1ccccc1 | inactive | 
OCC(CO)n1cnc(-c2ccc(F)cc2)c1-c1ccnc(Oc2ccccc2)n1 | inactive | 
NCCOCCOCCN | inactive | 
O=C(O)c1[nH]n(-c2ccc(S(=O)(=O)O)cc2)c(=O)c1N=Nc1ccc(S(=O)(=O)O)cc1 | inactive | 
O=C(O)CC(O)(CC(=O)O)C(=O)O | inactive | 
CCCCCCC(C=O)=Cc1ccccc1 | inactive | 
O=NO | inactive | 
CC(=O)O[C@]1(C(C)=O)CC[C@H]2[C@@H]3C=C(Cl)C4=CC(=O)[C@@H]5C[C@@H]5[C@]4(C)[C@H]3CC[C@@]21C | inactive | 
O=C(O)c1cccnc1 | inactive | 
CC(=O)CC(c1ccccc1)c1c(O)c2ccccc2oc1=O (stereo not given) | inactive | 
COc1ccc(C(=O)Nc2nc3ccccc3c(NCc3ccccc3)c2C#N)cc1 | inactive | 
O=C(NS(=O)(=O)/C=C/c1cccs1)c1ccc(F)cc1Br | inactive | 
CCCCC(CC)CO (stereo not given) | inactive | 
c1ccc2occc2c1 | inactive | 
CO[C@@H]1COCC[C@@H]1N[C@@H]1CC[C@@](C(=O)N2CCc3ncc(C(F)(F)F)cc3C2)(C(C)C)C1 | inactive | 
NC=O | inactive | 
COC(=O)CCCC(=O)OC | inactive | 

Compound | outcome | AC50
CC1=C(C)S(=O)(=O)CCS1(=O)=O |  | 74.4 µM (active)
CC1(C)C(=O)NC(=O)N1CO | inactive | 
CCCCOC(=O)CCCCC(=O)OCCCC | inactive | 
OCC(O)CO | inactive | 
CCCCC(CC)COP(=O)(OCC(CC)CCCC)OCC(CC)CCCC (stereo not given) | inactive | 
C=CCCCCCCCCCCCC | inactive | 
CC(N)=O | inactive | 
CCc1nc(N)nc(N)c1-c1ccc(Cl)cc1 | inactive | 
Cn1cnc2c1c(=O)[nH]c(=O)n2C | inactive | 
S=c1[nH]c2ccccc2s1 | inactive | 
O=Cc1ccccc1C=O | inactive | 
CC(=O)S[C@H](C(=O)N[C@H]1Cc2ccccc2[C@H]2CCC[C@@H](C(=O)O)N2C1=O)C(C)C | inactive | 
CC(C)COC(=O)CCCCC(=O)OCC(C)C | inactive | 
CC(C)NCC(O)c1ccc(O)c(O)c1 (stereo not given) |  | 0.155 µM (active)
CCCCc1nc2cccnc2n1Cc1ccc(-c2ccccc2-c2nnn[nH]2)cc1 | inactive | 
O=C1c2c(O)cccc2Cc2cccc(O)c21 | inactive | 
C=CCc1ccc(OC)c(OC)c1 | inactive | 
CC(=O)OCC(COC(C)=O)OC(C)=O | inactive | 
C#CC(O)C(CC)CCCC (stereo not given) | inactive | 
CCCCCCCCCCCCCCOS(=O)(=O)O | inactive | 
